Measured values taken from PubChem BioAssay AID686970 (National Center for Advancing Translational Sciences (NCATS), 2013).
Among all 360,000 compounds or so, about 6,000 (1.7%) were called active. About 8% were inconclusive and are not listed. For the sample, actives were picked, then their nearest neighbours and some compounds at random. Unmarked numbers belong to inactive results. Calls come from the whole dose curve; as a rule, active = well fitted cell-killing curve with a large enough effect; inconclusive = small, poorly fitted or top-dose-only effect, or effect the other way; inactive = flat fitted curve, though single readings scatter.

experiment: qHTS for induction of synthetic lethality in tumor cells producing 2HG: qHTS for the HT-1080-NT fibrosarcoma cell line; conditions: HT-1080-NT fibrosarcoma viability, CellTiter-Glo ATP luminescence, 48 h; series mostly up to 46.1 µM; activity, negative = less viability: at the top concentration;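 note: NT is the 2HG producing partner of a matched IDH1 knockdown line; nearly all actives have a fitted effect of over 55% in size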;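 for activity, negative = less viability: 0% = DMSO-treated cells and -100% = media-only wells without cells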
Method in brief: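 750 cells/well, RPMI + 5% FBS; 2 h settle, compound pin-transfer, 48 h at 37 degrees C. CellTiter-Glo 10 min RT, luminescence. Normalized to DMSO and media-only wells.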
Potency is the fitted concentration of half-maximal effect.

Which Potency does the source give for `C[C@@H](NC(=O)OC(C)(C)C)c1nnc(S(=O)(=O)Cc2ccccc2)o1` here?
Its Potency is 16.4 µM (active).

With `Cc1[nH]n(C)c(=O)c1C(=O)c1c(-c2c(Cl)cccc2Cl)noc1C` as the compound, how does the Potency read?
The Potency was 20.6 µM (active).

For `CCCCCCN1CCN(C2CN(Cc3cn(Cc4ccc(F)cc4)nn3)S(=O)(=O)C2)CC1` (configuration not stated), which “activity, negative = less viability” value is on record?
The value was 0.0762%.

With `CS(=O)(=O)Nc1cccc(C2=NN(C(=O)c3cccc(F)c3)C(c3cccs3)C2)c1` (configuration not stated) as the compound, how does the “activity, negative = less viability” value read?
Its value is -17.5%.

With `Cc1ccc(NC(=O)Cn2sc3ccccc3c2=O)cc1` as the compound, how does the “activity, negative = less viability” value read?
The value was -4%.

For `N/C(=N/O)c1cccn1Cc1ccccc1[N+](=O)[O-]`, which “activity, negative = less viability” value is on record?
The value was 10.5%.

For `CCOC(=O)C1=C(C)c2ccccc2OC1(C)C(=O)OCC` (configuration not stated), which “activity, negative = less viability” value is on record?
Its value is 7.06%.

For `COc1ccccc1NC1=NC(c2ccc(Cl)cc2)N=C(N)N1` (configuration not stated), which Potency is on record?
Its Potency is 10 µM (active).

For `COc1ccc(S(=O)(=O)N(C)C)cc1NC(=O)COC(=O)c1n[nH]c2ccccc12`, which “activity, negative = less viability” value is on record?
The value was 4.86%.

Which “activity, negative = less viability” value does the source give for `CCCCc1ccc(S(=O)(=O)NC(=O)C2(C)CCN2C(=O)c2ccccc2)cc1` (configuration not stated) here?
The value was 8.41%.

Which “activity, negative = less viability” value does the source give for `CCc1ccccc1NC(=O)CSc1nnc([C@@H](NC(=O)OC(C)(C)C)C(C)CC)o1` (some centres not stated) here?
Its value is 2.65%.

With `COc1ccc(Cl)cc1NC(=O)CN(C)C(=O)c1cn(-c2ccccc2)nc1-c1cccs1` as the compound, how does the “activity, negative = less viability” value read?
Its value is 2.6%.

Which Potency does the source give for `O=C(CSc1nc(Nc2ccccc2)nc(N2CCOCC2)n1)Nc1cc(Cl)ccc1O` here?
The Potency was 16.4 µM (active).

With `Cc1ccc(-c2nc3c(Cl)cc(C(F)(F)F)cn3c2Cc2cccc(Cl)c2)cc1` as the compound, how does the “activity, negative = less viability” value read?
The value was 14%.

Which “activity, negative = less viability” value does the source give for `CCCCN(CCCC)CC(O)Cn1c2ccccc2c(=O)c2ccccc21` (configuration not stated) here?
Its value is 6.34%.

Which “activity, negative = less viability” value does the source give for `CCc1nc2c(OCc3ccc(C(=O)OC)cc3)cccn2c1N(C)C(=O)C(C)C` here?
Its value is 20.3%.

Which “activity, negative = less viability” value does the source give for `CNS(=O)(=O)c1ccc2c(c1)[nH]c(=S)n2C` here?
The value was 1.17%.

Which Potency does the source give for `COc1ccc(CC(N)c2csc(NC(=O)Cc3ccccc3)n2)cc1` (configuration not stated) here?
The Potency was 23.1 µM (active).

Which “activity, negative = less viability” value does the source give for `COC(=O)c1ccc2nc(-c3ccccc3)c(Cc3ccc(OC)cc3C)n2c1` here?
Its value is 9.2%.

Which “activity, negative = less viability” value does the source give for `Cc1nc(C(F)(F)F)ccc1C(=O)N1CCC1(C)C(=O)NS(=O)(=O)c1ccccc1Cl` (configuration not stated) here?
Its value is 23.3%.

Which “activity, negative = less viability” value does the source give for `CC1(C(=O)NS(=O)(=O)c2ccccc2)CCN1C(=O)C/C=C/c1ccccc1` (configuration not stated) here?
The value was 1.36%.

For `Cc1ccc(C=O)c([B-](F)(F)F)c1`, which “activity, negative = less viability” value is on record?
The value was -6.9%.

With `Cc1ccc(Cn2c(C)c(C(=O)NCc3ccccc3C(F)(F)F)sc2=O)cc1` as the compound, how does the “activity, negative = less viability” value read?
The value was 2.27%.

Which Potency does the source give for `CC(C)c1ccc2c(c1)c(SC(C)(C)C)c(CC(C)(C)C(=O)O)n2Cc1ccc(Cl)cc1` here?
Its Potency is 13 µM (active).

With `COc1ccccc1N1CCN(C(=O)c2cc(=O)c3cc(C)cc(C)c3o2)CC1` as the compound, how does the Potency read?
The Potency was 0.0206 µM (active).

Which “activity, negative = less viability” value does the source give for `COc1ccc2c(c1)CCCO[C@]21O[C@H](CCO)C[C@H](O)[C@H]1O` here?
The value was 11.6%.

For `COCCNc1ncnc2c1ncn2[C@H]1CN(CCN2CCOCC2)C[C@@H](CO)O1`, which “activity, negative = less viability” value is on record?
Its value is 22.6%.

With `C[C@H]1CN(c2ccc(Br)cc2)C(=O)[C@@H]1CC(=O)Nc1ccc(Br)cc1` as the compound, how does the “activity, negative = less viability” value read?
The value was -0.873%.

Which “activity, negative = less viability” value does the source give for `O=C1NC[C@H](CCCCN2C[C@H](Cc3ccc(O)cc3)N(CCc3ccccc3)C(=O)C2=O)N(CCc2ccccc2)C1=O` here?
The value was 3.97%.

With `CCNC(=O)C1(C)CCCN(Cc2noc(-c3ccccc3OC)n2)C1` (configuration not stated) as the compound, how does the “activity, negative = less viability” value read?
The value was 19.6%.

Which “activity, negative = less viability” value does the source give for `C#CCNC(=O)C[C@@H]1C[C@@]2(C(=O)OCC)CCCC=C2N(Cc2ccco2)C1=O` here?
Its value is 16.7%.

Which “activity, negative = less viability” value does the source give for `CN1OC[C@@H]2CN(S(=O)(=O)c3cccc4ccccc34)[C@H](c3ccc(N4CCCCC4)cc3)C[C@@H]21` here?
The value was -19.7%.

With `Cc1[nH]n(-c2ccc(Cl)cc2)c(=O)c1/C=N/n1c(C)nc2ccccc2c1=O` as the compound, how does the Potency read?
Its Potency is 23.1 µM (active).

For `CCCCOC(=O)Nc1nccs1`, which “activity, negative = less viability” value is on record?
Its value is 3.33%.

For `CN(C)CCN(C(=O)CN1C(=O)c2ccccc2C1=O)c1nc2cc3c(cc2s1)OCCO3`, which “activity, negative = less viability” value is on record?
Its value is 6.71%.

Which Potency does the source give for `Cc1ccc2nc(/C(C#N)=C\c3ccc(OC(=O)c4cccs4)cc3)[nH]c2c1` here?
The Potency was 7.94 µM (active).

Which “activity, negative = less viability” value does the source give for `O=C1NC(c2ccccc2)Oc2ccccc21` (configuration not stated) here?
Its value is 6.8%.

For `COc1ccc(CN2C(=O)C(CC(=O)NCCN3CCOCC3)CC(C(=O)N(C(C)C)C(C)C)=C2C)cc1` (configuration not stated), which “activity, negative = less viability” value is on record?
Its value is 1.88%.

With `CCc1nc2ccc(C(=O)N3CCC(O)(Cc4ccccc4)CC3)cn2c1N(C)C(=O)Cc1ccccc1` as the compound, how does the “activity, negative = less viability” value read?
Its value is 16.9%.

For `Cc1ccccc1OCCOc1ccc([N+](=O)[O-])cc1/C=N/n1cnnc1`, which Potency is on record?
The Potency was 2.31 µM (active).

For `OC[C@@H]1CN(Cc2ccc3c(c2)OCO3)C[C@H](n2cnc3c(NCc4ccco4)ncnc32)O1`, which “activity, negative = less viability” value is on record?
The value was 8.23%.

With `O=c1[nH]c2ccccc2n1C1CCN(CCOc2ccccc2)CC1` as the compound, how does the “activity, negative = less viability” value read?
The value was -14.8%.

For `O=c1[nH]c(CCl)nc2cc(-c3ccc(Cl)cc3)sc12`, which Potency is on record?
Its Potency is 16.4 µM (active).

Which “activity, negative = less viability” value does the source give for `CN(C)C(=O)COC(=O)c1cccc(S(=O)(=O)N2CC3(C)CC2CC(C)(C)C3)c1` (configuration not stated) here?
The value was 0.341%.

Which “activity, negative = less viability” value does the source give for `COCCNC(=O)c1ccc(Cn2c(SCC(=O)NCC3CCCO3)nc3ccc(Br)cc3c2=O)cc1` (configuration not stated) here?
The value was -9.16%.

For `COc1ccc(Cc2nnc(NC(=O)Cc3cccs3)s2)cc1`, which “activity, negative = less viability” value is on record?
Its value is -7.23%.

For `C[C@@H]1Cn2cnc(C(=O)Nc3ccc(CNC(=O)OC(C)(C)C)cc3)c2C(=O)N1`, which “activity, negative = less viability” value is on record?
Its value is 0.607%.

For `Cc1ccccc1NC(=O)Cc1nc(COC(=O)c2ccc(C(F)(F)F)cc2)cs1`, which “activity, negative = less viability” value is on record?
Its value is -8.34%.

For `COc1ccc(C(C(=O)Nc2c(C)cccc2C)N2CCN(c3ccc(C)cc3)CC2)cc1` (configuration not stated), which “activity, negative = less viability” value is on record?
The value was 14.4%.

Which “activity, negative = less viability” value does the source give for `CCCCCCn1c(=O)n2n(c1=O)C[C@]1(OC(=O)NCc3ccc(OC)c(OC)c3)CN(S(=O)(=O)c3ccc(C)cc3)C[C@]1(O)C2` here?
Its value is -13.8%.

Which “activity, negative = less viability” value does the source give for `COc1ccc([C@H]2C[C@@H](n3cc(COC(=O)c4ccccc4)nn3)[C@H](O)CN2C(=O)c2cccs2)cc1` here?
Its value is -16.2%.

Which “activity, negative = less viability” value does the source give for `COc1ccc(C(CNC(=O)c2ccc(OCc3cscn3)cc2)N2CCCC2)cc1` (configuration not stated) here?
Its value is -5.47%.

Which “activity, negative = less viability” value does the source give for `O=C(O)CC1(CC(=O)Nc2cccc(C(F)(F)F)c2)CCCC1` here?
The value was -9.72%.

For `COC(=O)[C@]12CCCCC=C1N(Cc1ccc(Cl)cc1Cl)C(=O)[C@H](CC(=O)NCc1cccc3ccccc13)C2`, which “activity, negative = less viability” value is on record?
The value was -25.6%.

With `CCCOc1ccc(/C=N/NC(=O)C2CC2)c(OCCC)c1` as the compound, how does the “activity, negative = less viability” value read?
The value was -1.92%.

Which “activity, negative = less viability” value does the source give for `O=c1[nH]c2cccnc2n(CCNc2ncc(C(F)(F)F)cc2Cl)c1=O` here?
Its value is -5.03%.

Which “activity, negative = less viability” value does the source give for `Cc1ccc(-c2c(N)nc3ncccn23)cc1` here?
The value was 15.3%.

With `COc1cc2ccc(C(C)=O)c(O)c2cc1OC` as the compound, how does the “activity, negative = less viability” value read?
The value was -1.62%.

Which activity, negative = less viability does the source give for `CCC(C)N(C(=O)CSc1nnnn1-c1ccccc1OC)C1CCS(=O)(=O)C1` (configuration not stated) here?
Its activity, negative = less viability is -3.07% [at 9.24 µM].

For `Cc1ccc(OCC(=O)Nc2ccc(N3CCN(C(=O)c4ccco4)CC3)cc2)c(C)c1`, which “activity, negative = less viability” value is on record?
The value was -2.23%.

Which “activity, negative = less viability” value does the source give for `COc1cccc(-n2nc(C(=O)N3CCN(Cc4ccccc4)CC3)c3ccccc3c2=O)c1` here?
The value was -15.9%.

For `COc1ccc(C(C)C)cc1-c1ccc2nncn2c1`, which “activity, negative = less viability” value is on record?
The value was 2.86%.
